# Among all 52,000 compounds or so, about 4,300 (8.3%) were called active. The list comes from a sample in which actives are over-represented; it also holds similar structures and randomly drawn compounds. A number with no mark means an inactive call. Rule as the data show it: active = survival mostly below about 52% (no sharp cut-off); inactive = mostly above about 56%.
# System: DeltatarO mutant
# Assay: S. aureus survival, RN4220 and DeltatarO strains – OD600, teichoic acid synthesis inhibitors, primary screen (AID 463173)
# Conditions: S. aureus RN4220 wild type/DeltatarO growth, OD600, 18 h, stronger effect = lower value, screened at 18.75 µg/mL (by protocol)
row,SMILES,survival
1,NS(=O)(=O)c1ccc(NC(=O)CCn2c(=O)oc3ccccc32)cc1,73%
2,CC(C)(C)c1ccc(CSC2=Nc3ccccc3C3=NC(CC(=O)NCc4cccs4)C(=O)N23)cc1 (stereo unspecified),68%
3,CC1CCN(C(=O)CSc2c3c(nc4ccc(Cl)cc24)CCCC3)CC1,0% (active)
4,CC(=O)c1ccc(N2CCN(S(=O)(=O)c3ccc(-c4cc(C)no4)s3)CC2)cc1,-5% (active)
5,Fc1ccc(-c2ccc(CNCCSc3nnnn3-c3ccccc3)o2)cc1Cl,39% (active)
6,O=c1c2sccc2n(Cc2cc(=O)n3ccccc3n2)c(=O)n1-c1cccc(C(F)(F)F)c1,52%
7,COc1ccc(C(=O)NCCn2cc(SCc3cc(C)ccc3C)c3ccccc32)cc1,57%
8,CCOC(=O)c1ccccc1NC(=O)CN1CCCN(Cc2cccc(Cl)c2)S1(=O)=O,101%
9,CCc1ccc(S(=O)(=O)c2nnn3c2nc(NCCNC(C)=O)c2cc(Cl)ccc23)cc1,74%
10,Cc1ccc(NC(=O)C(Cc2ccccc2)n2cccc2)c(C)c1 (stereo unspecified),67%
11,O=C(Cn1cnc2ccccc2c1=O)NCCC(=O)Nc1ccc(F)cc1,85%
12,COc1ccc(S(=O)(=O)c2c(C)c(NS(=O)(=O)c3ccccc3)cc(C)c2O)cc1,67%
13,CCOC(=O)c1c(NC(=O)c2cc(-c3ccc(OC)cc3)on2)sc(C)c1C,45% (active)
14,CCCSCCCNC(=O)c1cc2n(n1)CCCN(Cc1ccc(C)cc1)C2=O,89%
15,Cc1cccc(C(=O)Nc2nnc(S(=O)(=O)N(C)Cc3ccco3)s2)c1,25% (active)
16,CC1CCCC(C)N1C(=O)CN1CCC(N2CCCCC2)CC1 (stereo unspecified),94%
17,Cc1nc(C)c(-c2ccc(SCC(=O)Nc3ccc(Br)cc3)nn2)s1,101%
18,COc1ccc(NC(=O)c2oc3ccccc3c2NC(=O)C23CC4CC(CC(C4)C2)C3)c(OC)c1,67%
19,COc1ccc(OC)c(CCNc2nc3cc(OC)c(OC)cc3c3nc(-c4cccnc4)nn23)c1,126%
20,CCOC(=O)c1cccc(NC(=O)Cn2c(CC(=O)N3CCCC3)nc3ccccc32)c1,83%
21,Cc1ccc(S(=O)(=O)C2(C(=O)Nc3ccc(C)c(Cl)c3)CC2)cc1,21%
22,Cc1cc(SCC(=O)NCc2ccccc2Cl)nc(=O)[nH]1,96%
23,Cc1cccc(C)c1NC(=O)CCS(=O)(=O)c1cccc2nonc12,74%
24,CCNc1nc2c(c(=O)[nH]c(=O)n2C)n1CC(O)COc1ccc(Cl)cc1Cl (stereo unspecified),180%
25,O=c1c2ccc(N3CCOCC3)c3cccc(c32)c2nc3ccccc3n12,90%
26,COc1ccc(CCNCc2c(C(=O)O)c(C)n(Cc3c(F)cccc3Cl)c2C)cc1OC,121%
